How the values were obtained:
Details in all cases: concentration: 1 μM, replicates: in singlicate; n = 1
MYLK4 = system: MYLK4
MYLK = system: MYLK
MYO3A = system: MYO3A
MYO3B = system: MYO3B
NDR1 = system: T1, NDR1
T1 construct: gene STK38

NDR2 = system: NDR2
NEK10 = system: NEK10
NEK11 = system: NEK11
NEK1 = system: NEK1
NEK2 = system: NEK2
NEK3 = system: NEK3
NEK4 = system: NEK4
NEK5 = system: NEK5
NEK6 = system: NEK6
NEK7 = system: NEK7
NEK9 = system: NEK9
NIK = system: T2, NIK
T2 construct: gene MAP3K14

NIM1 = system: T3, NIM1
T3 construct: gene MGC42105

NLK = system: NLK
OSR1 = system: T4, OSR1
T4 construct: gene OXSR1
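Note: KINOMEscan kinase panel screen.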

Row | SMILES | %Inh (MYLK4) | %Inh (MYLK) | %Inh (MYO3A) | %Inh (MYO3B) | %Inh (NDR1) | %Inh (NDR2) | %Inh (NEK10) | %Inh (NEK11) | %Inh (NEK1) | %Inh (NEK2) | %Inh (NEK3) | %Inh (NEK4) | %Inh (NEK5) | %Inh (NEK6) | %Inh (NEK7) | %Inh (NEK9) | %Inh (NIK) | %Inh (NIM1) | %Inh (NLK) | %Inh (OSR1)
1 | N#Cc1ccc(Oc2ccc(Nc3ncnc4cc[nH]c34)cc2Cl)cc1 | 13% | 30% | 18% | 38% | 33% | 0% | 3% | 0% | 0% | 10% | 26% | 0% | 0% | 0% | 13% | 2% | 0% | 30% | 17% | 4%
2 | C[C@@H]1CCN(C(=O)CO)C[C@@H]1N(C)c1ncnc2[nH]ccc12 | 0% | 3% | 0% | 0% | 6% | 14% | 48% | 0% | 0% | 0% | 38% | 0% | 1% | 0% | 0% | 0% | 0% | 0% | 100% | 0%
3 | CC(C)(C)c1ccc(-n2cnc3c(N)ncnc32)cc1 [SKF-97263] | 3% | 8% | 1% | 8% | 0% | 0% | 0% | 0% | 0% | 0% | 0% | 19% | 10% | 0% | 16% | 14% | 0% | 9% | 26% | 16%
4 | Cn1ccc2ncnc(Oc3ccc(NC(=O)Nc4cccnc4)c(Cl)c3)c21 | 0% | 0% | 0% | 1% | 0% | 14% | 0% | 0% | 0% | 0% | 9% | 0% | 0% | 8% | 0% | 3% | 0% | 0% | 0% | 7%
5 | Cl.O=S(=O)(c1cccc(F)c1)c1ccc(Nc2ncnc3cc(Br)sc23)cc1Cl [GSK306886] | 9% | 3% | 22% | 0% | 8% | 1% | 0% | 1% | 32% | 5% | 0% | 0% | 59% | 0% | 0% | 23% | 4% | 0% | 44% | 0%
6 | FC(F)(F)c1ccc(-c2nn3ncccc3c2-c2ccnc(Nc3cccc(C(F)(F)F)c3)n2)cc1 [GW828205] | 1% | 40% | 0% | 0% | 19% | 0% | 0% | 0% | 0% | 0% | 15% | 0% | 0% | 0% | 0% | 0% | 0% | 0% | 10% | 0%
7 | Cl.c1ccc(Cn2ncc3cc(Nc4ncnc5ccccc45)ccc32)cc1 [GW273749] | 37% | 8% | 14% | 0% | 12% | 0% | 0% | 0% | 0% | 5% | 2% | 0% | 18% | 0% | 1% | 15% | 0% | 3% | 0% | 10%
8 | CSc1ccc(NC2=C(c3ccccc3Cl)C(=O)NC2=O)cc1 [SB-342411] | 10% | 4% | 0% | 0% | 31% | 0% | 29% | 0% | 75% | 8% | 0% | 0% | 8% | 0% | 0% | 15% | 0% | 0% | 56% | 2%
9 | C[C@H]1CC[C@@H](C(=O)Nc2ccccc2)CN1c1cc(-c2ccc3c(N)n[nH]c3c2)nc(N)n1 [GSK2283293] | 0% | 40% | 7% | 0% | 13% | 0% | 0% | 0% | 0% | 0% | 1% | 1% | 0% | 0% | 0% | 7% | 0% | 12% | 0% | 11%
10 | COc1ccc(NC(=O)c2ccc(-c3cc(-c4nnc(C)o4)ccc3C)cc2)cc1 [GW595885] | 0% | 14% | 16% | 16% | 12% | 0% | 16% | 0% | 0% | 0% | 5% | 19% | 4% | 0% | 0% | 0% | 0% | 20% | 10% | 14%
11 | CNc1nccc(-c2c(-c3ccc(F)cc3)ncn2CCCN2CCOCC2)n1 [SB-222516] | 0% | 0% | 0% | 0% | 0% | 28% | 0% | 0% | 0% | 0% | 17% | 2% | 100% | 0% | 0% | 0% | 47% | 14% | 0% | 27%
12 | COc1ccc(NC(=O)Nc2ccc(C)c(-c3ccc(C(=O)Nc4ccncc4)cc3)c2)cc1 [GSK1398475] | 0% | 0% | 1% | 0% | 17% | 0% | 0% | 0% | 0% | 0% | 10% | 0% | 8% | 0% | 0% | 0% | 0% | 0% | 43% | 0%
13 | Fc1cccc(COc2ccc(Nc3ncnc4cc[nH]c34)cc2Cl)c1 | 8% | 10% | 4% | 29% | 24% | 8% | 0% | 0% | 0% | 12% | 12% | 3% | 16% | 11% | 9% | 10% | 9% | 48% | 0% | 21%
14 | Cc1ccc(C)c(NC(=O)NCCNc2ccnc(Nc3ccc(F)cc3)n2)c1 [GSK1379878] | 0% | 8% | 0% | 0% | 0% | 16% | 11% | 17% | 0% | 0% | 0% | 0% | 3% | 0% | 0% | 9% | 10% | 0% | 0% | 0%
15 | CS(=O)(=O)CCNCc1nc(-c2ccc3ncnc(Nc4ccc(OCc5cccc(F)c5)c(Cl)c4)c3c2)cs1.Cl [GW583340] | 4% | 1% | 34% | 0% | 0% | 15% | 0% | 0% | 0% | 16% | 3% | 0% | 6% | 0% | 0% | 11% | 0% | 6% | 0% | 0%
16 | CC(C)N1CCC(n2cnc(-c3ccc(F)cc3)c2-c2ccnc(N)n2)CC1 [SB-223132] | 9% | 19% | 0% | 0% | 7% | 0% | 9% | 0% | 11% | 0% | 33% | 0% | 3% | 8% | 0% | 0% | 0% | 0% | 49% | 0%
17 | CCC(CC)(CC)n1cnc2c(N)ncnc21 [SKF-97620] | 0% | 0% | 0% | 35% | 42% | 16% | 65% | 0% | 0% | 0% | 23% | 0% | 0% | 0% | 0% | 0% | 0% | 28% | 17% | 19%
18 | Nc1nc(-c2cccnc2)c(-c2ccnc3ccccc23)s1 [GW684083] | 83% | 15% | 0% | 0% | 0% | 11% | 77% | 27% | 0% | 13% | 2% | 20% | 0% | 0% | 0% | 4% | 29% | 66% | 9% | 11%
19 | CNc1nccc(-c2c(-c3ccc(F)cc3)ncn2C2CCN(C)CC2)n1 [SB-222903] | 0% | 0% | 0% | 19% | 33% | 17% | 0% | 0% | 0% | 0% | 17% | 0% | 0% | 0% | 0% | 0% | 31% | 0% | 83% | 0%
20 | O=C(Nc1ccccc1F)NC1CCN(c2ccnc(Nc3ccc(F)cc3)n2)C1 (stereo not drawn) [GSK1379722] | 0% | 0% | 2% | 0% | 12% | 0% | 22% | 2% | 0% | 0% | 4% | 9% | 12% | 0% | 0% | 0% | 14% | 15% | 17% | 0%
21 | Nc1nc(-c2ccc3c(N)n[nH]c3c2)cc(N2CCCCC2)n1 [GSK2228768] | 0% | 1% | 0% | 0% | 0% | 0% | 0% | 0% | 0% | 3% | 0% | 3% | 4% | 0% | 0% | 0% | 0% | 0% | 0% | 7%
